Bioassay records (PubChem BioAssay)
Only some compounds are listed: those with a hit (about 12% of all), similar ones and a draw of the others.
L3MBTL1 inh – qHTS Assay for the Inhibitors of L3MBTL1; Lethal(3)malignant brain tumor-like protein 1 (Homo sapiens), Q9Y468; AlphaScreen L3MBTL1–H3K9me1 peptide binding; Potency, µM (titrated, usually from 57.1 µM), inactives show top-dose activity, negative = inhibition, usual class: inhibitors; hit rate 0.66% among 230,000; AID 485360, 2010; note: % is set by controls: 0 for no effect and ±100 for the full control effect; nearly all actives have a fitted effect of over 60% in size
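Read-out is AlphaScreen signal from streptavidin donor and nickel chelate acceptor beads (10 ug/mL final each) bridging L3MBTL1 (50 nM) and biotinylated K9-monomethylated H3(1-15) peptide (75 nM), after 30 min compound exposure at room temperature.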
JMJD2A Tudor inh – qHTS Assay for Inhibitors of JMJD2A-Tudor Domain. Lysine-specific demethylase 4A (Homo sapiens), O75164. AlphaScreen JMJD2A-Tudor / H3K4me3 peptide binding. Potency, µM (series often up to 114 µM), inactives show at the top dose activity change, negative = inhibition, most hits filed as inhibitors. hit rate 4.4% among 390,000. AID 504339, 2011; note: % is set by controls: 0 for no effect and ±100 for the full control effect; nearly all actives have a fitted effect of over 50% in size
G9a inh – qHTS Assay for Inhibitors of Histone Lysine Methyltransferase G9a; G9a H3K9 monomethylation, AlphaScreen, 2 h; Potency, µM (titrated, usually from 102 µM), inactives show at the highest dose activity, negative = inhibition, usual class: inhibitors; hit rate 8.8% among 350,000; AID 504332, 2011; note: % is set by controls: 0 for no effect and ±100 for the full control effect; nearly all actives have a fitted effect of over 75% in size
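Using a bead-based AlphaScreen, monomethylated H3K9 product from 2 h room-temperature reactions (G9a 20 nM, peptide 500 nM, SAM 20 uM) was detected with 0.5 ug/mL rabbit anti-H3K9me1 antibody.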
BAZ2B inh – qHTS Assay for Inhibitors of BAZ2B; Bromodomain adjacent to zinc finger domain protein 2B (Homo sapiens), Q9UIF8; AlphaScreen BAZ2B-H3K14Ac peptide displacement; Potency, µM (series often up to 114 µM), without a hit: at the highest dose activity change, negative = inhibition, usual class: inhibitors; hit rate 4.4% among 360,000; note: % is set by controls: 0 for no effect and ±100 for the full control effect; nearly all actives have a fitted effect of over 60% in size
Target sequence (Q9UIF8 whole entry, looked up, the tested form may be a part): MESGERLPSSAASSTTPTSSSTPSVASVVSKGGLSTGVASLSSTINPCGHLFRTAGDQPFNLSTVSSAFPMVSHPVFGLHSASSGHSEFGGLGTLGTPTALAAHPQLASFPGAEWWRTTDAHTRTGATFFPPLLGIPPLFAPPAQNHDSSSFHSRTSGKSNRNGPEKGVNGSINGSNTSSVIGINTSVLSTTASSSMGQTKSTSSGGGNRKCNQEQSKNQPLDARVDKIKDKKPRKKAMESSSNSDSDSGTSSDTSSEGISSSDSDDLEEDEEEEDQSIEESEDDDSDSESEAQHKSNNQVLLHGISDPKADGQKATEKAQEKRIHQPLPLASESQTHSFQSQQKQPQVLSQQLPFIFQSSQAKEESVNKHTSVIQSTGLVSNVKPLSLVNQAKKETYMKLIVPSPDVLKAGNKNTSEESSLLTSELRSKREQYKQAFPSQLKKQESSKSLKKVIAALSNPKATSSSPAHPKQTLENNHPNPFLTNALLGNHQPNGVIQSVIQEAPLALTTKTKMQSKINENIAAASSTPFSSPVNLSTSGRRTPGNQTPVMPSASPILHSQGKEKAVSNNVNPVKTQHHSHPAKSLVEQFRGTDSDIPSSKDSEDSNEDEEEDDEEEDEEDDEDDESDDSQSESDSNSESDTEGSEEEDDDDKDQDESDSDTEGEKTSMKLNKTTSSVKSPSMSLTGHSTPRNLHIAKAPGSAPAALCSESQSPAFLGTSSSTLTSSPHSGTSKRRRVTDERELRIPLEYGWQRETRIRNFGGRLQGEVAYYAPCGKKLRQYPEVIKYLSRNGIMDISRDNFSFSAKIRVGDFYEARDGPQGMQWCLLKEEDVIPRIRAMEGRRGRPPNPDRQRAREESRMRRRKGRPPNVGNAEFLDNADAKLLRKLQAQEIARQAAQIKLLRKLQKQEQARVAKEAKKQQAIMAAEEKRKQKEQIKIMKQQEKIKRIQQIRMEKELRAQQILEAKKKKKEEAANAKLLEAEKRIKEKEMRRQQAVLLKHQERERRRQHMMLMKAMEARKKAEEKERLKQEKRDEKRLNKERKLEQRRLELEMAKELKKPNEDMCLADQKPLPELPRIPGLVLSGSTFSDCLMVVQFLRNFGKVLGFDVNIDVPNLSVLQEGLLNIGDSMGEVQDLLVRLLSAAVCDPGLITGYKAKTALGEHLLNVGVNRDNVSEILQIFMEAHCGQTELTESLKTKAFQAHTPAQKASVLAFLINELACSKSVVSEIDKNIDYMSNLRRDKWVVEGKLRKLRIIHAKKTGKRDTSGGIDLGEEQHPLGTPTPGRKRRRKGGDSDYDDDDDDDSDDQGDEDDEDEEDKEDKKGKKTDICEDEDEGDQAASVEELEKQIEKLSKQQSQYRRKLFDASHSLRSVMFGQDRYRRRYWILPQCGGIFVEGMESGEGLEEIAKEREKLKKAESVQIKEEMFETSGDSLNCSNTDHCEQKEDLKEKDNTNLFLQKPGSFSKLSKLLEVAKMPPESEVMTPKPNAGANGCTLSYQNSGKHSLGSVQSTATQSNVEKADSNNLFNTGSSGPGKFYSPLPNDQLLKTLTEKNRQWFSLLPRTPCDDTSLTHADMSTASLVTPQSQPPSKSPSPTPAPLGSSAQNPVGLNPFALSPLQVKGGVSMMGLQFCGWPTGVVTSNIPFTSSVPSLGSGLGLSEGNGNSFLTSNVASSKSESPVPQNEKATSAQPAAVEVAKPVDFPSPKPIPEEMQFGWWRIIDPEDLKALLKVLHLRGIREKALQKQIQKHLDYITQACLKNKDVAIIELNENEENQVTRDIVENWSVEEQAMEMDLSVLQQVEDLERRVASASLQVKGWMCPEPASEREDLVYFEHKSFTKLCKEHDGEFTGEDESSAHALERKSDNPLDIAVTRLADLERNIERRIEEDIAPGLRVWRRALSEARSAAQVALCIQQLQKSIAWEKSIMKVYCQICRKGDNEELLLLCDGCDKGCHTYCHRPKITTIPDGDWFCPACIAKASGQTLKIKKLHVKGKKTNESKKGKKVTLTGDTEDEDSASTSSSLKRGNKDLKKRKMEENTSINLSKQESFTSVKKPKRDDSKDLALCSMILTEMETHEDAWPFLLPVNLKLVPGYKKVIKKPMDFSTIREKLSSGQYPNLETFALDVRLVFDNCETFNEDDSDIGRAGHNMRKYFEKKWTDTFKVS
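BAZ2B (50 nM) with biotin-H3(5-23)K14Ac peptide (50 nM) in PBS pH 7.4, 0.01% Tween-20, preformed 30 min, then compound 30 min at room temperature; top concentration 110uM. AlphaScreen streptavidin donor/nickel chelate acceptor beads (10 ug/mL final), 20 min dark, signal read.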
HP1b chromo inh – HTS for Inhibitors of HP1-beta Chromodomain Interactions with Methylated Histone Tails | Chromobox protein homolog 1 (Homo sapiens), P83916 | AlphaScreen HP1-beta / biotin-H3K9me3 peptide binding | Potency, µM (highest dose often 114 µM), inactives show at the highest dose activity change, negative = inhibition, hits mostly inhibitors | hit rate 0.56% among 390,000 | AID 540317, 2011; note: nearly all actives have a fitted effect of over 70% in size
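Compound inhibition of the preformed complex between 50 nM HP1-beta and 50 nM biotinylated H3K9me3 peptide was read by AlphaScreen. Buffer was PBS pH 7.4 with 0.01% Tween-20. Incubations ran 30 min at room temperature, with 10 ug/mL donor/acceptor beads.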
Sfp inh – qHTS Assay for Inhibitors of Bacillus subtilis Sfp phosphopantetheinyl transferase (PPTase); 4'-phosphopantetheinyl transferase ffp (Bacillus subtilis), Q9F4F7; Biochemical Sfp PPTase activity, qHTS; Potency, µM, without a hit: largest response in the series, negative = inhibition, actives largely listed as inhibitors; hit rate 3.5% among 310,000; AID 1490, 2009;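 note: the enzyme is Sfp with the accession as filed and its product quenches rhodamine fluorescence; 0% = enzyme reaction without inhibitor and -100% = no enzyme wells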
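Fluorescence-quenching assay: 15 nM Sfp-PPTase preincubated 15 min at room temperature with compound, then 5 uM rhodamine-CoA and 12.5 uM BHQ-2-labelled YbbR peptide added. Fluorescence (ex 525/em 598 nm) read at start and after 30 min; difference gives rate.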
* marks the source's active call; other numbers are inactive results; ? = inconclusive; . = no result shown; ! = a repeat was not active; [ ] = dose if it differs, or a comment. Calls come from the whole dose curve; as a rule, active = well fitted curve in the direction sought with a large enough effect; inconclusive = small, poorly fitted or top-dose-only effect, or another doubt; inactive = no such curve, though single readings can be large; an effect the other way counts as inactive or inconclusive. Potency is the fitted concentration of half-maximal effect.

SMILES	L3MBTL1 inh	JMJD2A Tudor inh	G9a inh	BAZ2B inh	HP1b chromo inh	Sfp inh
Cc1cccc(C(=O)Nc2ccc(C(=O)N/N=C/c3ccco3)cc2)c1	.	44.7µM*	.	.	?	.
N#Cc1c(NC(=O)c2ccco2)sc2c1CCC2	.	50.1µM*	89.1µM*	-17.1%	?	-3.9%
C/C(=N/NC(=O)c1ccc(Cl)s1)c1cccnc1	.	-9.7%	1.9%	-27.8%	36.8%	4.7%
O=C(/C=C/c1ccco1)N1CCN(S(=O)(=O)/C=C/c2ccccc2)CC1	-24.1%	-13.1%	50.1µM*	?	-0.5%	17.8µM*
O=C(NN1S(=O)(=O)c2ccccc2S1(=O)=O)c1ccc(Br)cc1	11.0%	-12.3%	?	50.1µM*	65.2%	?
Cc1cc(OC(=O)c2cccc([N+](=O)[O-])c2)c(C)cc1CN1CCOCC1	.	?	.	?	-13.6%	-8.4%
Cc1c(C(=O)NCc2cccc(Cl)c2)sc2nc3n(c(=O)c12)CCCC3	.	79.4µM*	15.8µM*	17.8µM*	61.2%	.
O=C(Nc1cccc2nsnc12)c1cccs1	22.4%	-10.8%	7.6%[59 µM]	-2.4%	15.6%	-3.0%
O=c1c2c3c(sc2nc2n1CCCC2)CCCCC3	.	-0.8%	?	6.7%	14.2%	-7.3%
CCOC(=O)C1CCN(C(=O)Cn2c(-c3cccs3)cc3cc(Cl)ccc32)CC1	.	-2.3%	2.8%[59 µM]	1.0%	32.8%	.
COCCNC(=O)/C(C#N)=C\c1ccc(CNC(=O)C(=O)Nc2ccc(C)c(C)c2)o1	-9.3%	-8.9%	-8.0%	-16.9%	36.1%	-0.7%
COc1ccc(NC(=O)CN2CCCN(S(=O)(=O)c3ccc(Br)cc3)CC2)c(OC)c1	.	-20.1%	?	?	3.5%	.
Cc1cccc(NC(=O)c2c(NC(=O)C(F)(F)F)sc3c2CCCCC3)c1	.	?	?	-38.1%	-9.1%	.
CN(CC1CCOCC1)C(=O)CC1C(=O)NCCN1Cc1ccc(Cl)c(F)c1 (stereo not given)	1.5%	-15.7%	50.1µM*	-1.9%	25.3%	13.2%
Cc1cccc(C(=O)N2CCC(=O)N([C@H](COCc3cccc(Cl)c3)Cc3ccccc3)CC2)c1	.	.	4.2%[59 µM]	.	.	9.2%
NCCC(O)(P(=O)(O)O)P(=O)(O)O	.	.	33.0%[59 µM]	.	.	-2.6%
CSc1nsc(NC(=O)OCc2ccc(Cl)cc2)n1	13.6%	-2.3%	.	7.6%	60.6%	11.0%
c1coc(CNc2nc[n+]3c4c2ncn4CC3)c1	.	-12.9%	.	.	23.9%	.
COCCn1c(=O)c(CCc2ccccc2)nc2cnc(OCc3ccccc3)nc21	.	.	-4.0%[0.501 µM]	.	.	6.8%
CC(C)C(C(=O)O)N1C(=O)/C(=C/c2cccn2C)SC1=S (stereo not given)	-12.4%	-25.1%	-15.9%[59 µM]	?	-2.0%	-3.9%
Nc1nc2c([nH]c(=S)n2C2OC(CO)C(O)C2O)c(=O)[nH]1 (stereo not given)	.	.	.	.	.	44.7µM*
COc1ccc(CNc2nc(-c3c(C)noc3C)nc3ccccc23)c(OC)c1	.	.	-11.1%[0.501 µM]	.	.	?
CCc1ccc(NC(=O)c2sc3nc(C)c(Cl)c(C)c3c2NC(=O)c2ccccc2OC)cc1	.	-5.2%	?	-8.3%	22.6%	.
CN=C(Nc1cc(Cl)ccc1Cl)SC1CC(=O)N(c2ccc(C(=O)OC)cc2)C1=O (stereo not given)	?	-13.6%	50.1µM*	4.0%	11.8%	28.0%
O=C(NN1C(=O)/C(=C/c2cc([N+](=O)[O-])ccc2O)SC1=S)c1ccccc1O	4.47µM*	.	-18.3%[2.33 µM]	5.62µM*	.	.
SMILES	L3MBTL1 inh	JMJD2A Tudor inh	G9a inh	BAZ2B inh	HP1b chromo inh	Sfp inh
O=C(Cc1ccc2c(c1)CCCC2)Nc1ccc2ccccc2c1	0.2%	-12.2%	7.08µM*	-3.9%	?	-10.8%
CC1CCN(S(=O)(=O)c2ccc3c(ccc(=O)n3CC(=O)Nc3cccc(F)c3)c2)CC1	.	-21.3%	-0.6%[59 µM]	-7.0%	33.0%[57 µM]	.
S=c1[nH]ncn1/N=C/c1ccc(Br)cc1	-2.3%	7.94µM*	1.26µM*	-29.1%	-5.3%	-6.4%
NC(=S)NN=Cc1ccc(-c2ccc(S(=O)(=O)Nc3ncccn3)cc2)o1	28.2µM*	50.1µM*	.	.	?	.
COCC(C)N=C1NN=C(c2ccc(NC(C)=O)cc2)CS1 (stereo not given)	7.7%	-17.2%	11.2µM*	?	20.2%	39.8µM*
CN(Cc1ccccc1)C(=O)COC(=O)CNS(=O)(=O)c1ccc2ccccc2c1	4.9%	-16.4%	-28.9%[59 µM]	7.7%	6.2%	.
CCCC(c1nnnn1C(C)(C)C)N1CCN(Cc2ccccc2OC)CC1 (stereo not given)	?	-2.1%	-28.0%[12.7 µM]	?	32.4%	56.2µM*
CCc1nc2nc(C)cc(Nc3ccc(Br)cc3F)n2n1	.	-17.5%	-31.6%[59 µM]	-1.1%	52.6%	.
O=c1cc2oc3cc(O)c(O)cc3c(-c3ccccc3O)c-2cc1O	0.794µM*	3.98µM*	15.8µM*	7.94µM*	14.1µM*	79.4µM*
CC12CCC=CC1C(c1ccc(/C=C/c3ccccc3)cc1F)N(Cc1ccccc1)C2=O (stereo not given)	.	-18.6%	.	.	14.1%	-21.5%
COc1cccc2[nH]c3c(N4CCCCC4)ncnc3c12	29.8%	-3.2%	?	.	?	-12.1%
Fc1ccc(OCCOCCN2CCCC2)cc1	.	6.31µM*	.	.	?	.
O=S(=O)(/C=C/c1ccccc1)N1CCN(Cc2ccccc2)CC1	-1.5%	-6.1%	22.3%	-14.4%	29.9%	9.9%
COC(=O)C1=C(C)N(c2cccc(C)c2)C(=O)/C1=C\c1cccs1	-29.0%	?	11.2µM*	10µM*	?	6.6%
Nc1ccccc1Nc1ccncc1[N+](=O)[O-]	-29.7%	-8.3%	.	-36.4%	14.5%	15.9%
C(#Cc1ccccc1)C[N+]1(CC#Cc2ccccc2)CCCCC1	-17.5%	44.7µM*	-32.6%	-38.3%	4.7%	13.3%
O=C(Nc1nc(-c2cc(F)ccc2F)cs1)c1ccccn1	2.0%	19.6%	30.5%	0.3%	58.2%	-1.7%
COc1ccc(N2CCN(C(=O)CCC(=O)NNc3nc4ccccc4c4nc(C)nn34)CC2)cc1	.	-11.6%	22.4µM*	-0.6%	29.4%	16.2%
O=C(/C=C\c1ccco1)Nc1nc(-c2ccc3ccccc3c2)cs1	-21.8%	-17.1%	50.1µM*	?	4.8%	11.6%
